Structures are written as SMILES. Out of some 170,000 compounds screened, about 460 (0.27%) were called active. This is one part of a sample in which actives are shown more often than they occur. Values without a mark were called inactive.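 The calls were made as follows: active = inhibition above the plate cutoff, the mean inhibition of test wells on that plate plus 3 SD (cut at about 28% in these data); inactive = the rest.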

Chain of Sphingosine 1-phosphate receptor 3 (Homo sapiens) (Q99500 whole entry, looked up): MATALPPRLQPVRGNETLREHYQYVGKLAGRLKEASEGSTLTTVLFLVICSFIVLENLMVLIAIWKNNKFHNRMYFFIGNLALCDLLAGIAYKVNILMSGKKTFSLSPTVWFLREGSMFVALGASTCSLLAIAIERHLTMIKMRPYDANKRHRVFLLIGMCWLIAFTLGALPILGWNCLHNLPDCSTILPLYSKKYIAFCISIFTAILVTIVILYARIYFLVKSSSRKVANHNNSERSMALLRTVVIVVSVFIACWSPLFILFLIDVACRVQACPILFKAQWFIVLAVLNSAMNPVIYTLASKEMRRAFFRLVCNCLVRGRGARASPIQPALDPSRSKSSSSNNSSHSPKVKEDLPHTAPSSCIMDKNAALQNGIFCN

This assay concerns the target Sphingosine 1-phosphate receptor 3 (Homo sapiens) (UniProt Q99500). Kind of assay: inhibition of S1P-stimulated S1P3 activation – cell-based, primary screen (AID 485).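 Also: cells challenged with S1P at its EC80 of 0.8 µM; blue over green emission ratio from cleaved BLA substrate after 4 h stimulation; 0% = S1P-stimulated wells and 100% = unstimulated DMSO-only wells.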 The settings on record: CHO S1P3 NFAT-BLA reporter, FRET fluorescence, antagonist mode; at 4.98 µM; hits give high values.
For `O=[N+]([O-])c1cccc(/C([O-])=C(/C(=S)Nc2ccccc2F)[n+]2ccccc2)c1`, the inhibition was -11.5%.

As to `C=CCSc1nnc(NC(=O)c2ccc(NC(C)=O)cc2)s1`, the inhibition was -1.45%.

Take `CCNc1nc(Oc2ccc(C(=O)OC)cc2)nc(N2CCOCC2)n1`: the inhibition is -9.79%.

For the compound `CCOC(=O)C1=C(C)N=C2c3ccccc3C(=O)C2C1c1ccc(Br)cc1` (stereo not drawn), the inhibition is 60% (active).

Consider `CN(c1ccccc1)S(=O)(=O)c1ccc(Cl)c(C(=O)OCC(N)=O)c1`, for which the inhibition is -15.6%.

Take `COc1ccc(CNC(=O)CCC(=O)Nc2nnc(C(C)C)s2)cc1`: the inhibition was -0.16%.

As to `COc1ccc(N2CCN(C(=O)/C(C#N)=C/c3ccccc3)CC2)cc1`, the inhibition is -0.3%.

Consider `CCC(=O)/C=C1\Sc2ccccc2N1CC`, for which the inhibition was 1.3%.

As for `CCc1ccc(Nc2nnc(SCC(=O)c3ccc4c(c3)NC(=O)CO4)s2)cc1`, the inhibition is -5.18%.

`Nc1ccc(SCCN2C(=O)c3ccccc3C2=O)cc1`: the inhibition was 91.7% (active).

Regarding `COCCn1c(SCC(=O)c2[nH]c(C)c(C(C)=O)c2C)nc2ccccc2c1=O`, the inhibition is -13.7%.

Regarding `O=C(CSc1nc2ccccc2[nH]1)c1cccs1`, the inhibition is -5%.

`CC(=O)NC(=S)NNC(=O)c1ccc(Br)cc1`: the inhibition was -11.1%.

Take `Cc1ccc(S(=O)(=O)N(C)C)cc1NC(=O)c1n[nH]c(=O)c2ccccc12`: the inhibition was -6.86%.

In the case of `CCc1ccc(S(=O)(=O)NCC(O)COc2ccc(OC)cc2)cc1` (stereo not drawn), the inhibition was 11.9%.

Turning to `CC(C)N(Cc1ccccc1)C(=O)COC(=O)c1cnccn1`, the inhibition is -8.02%.

On to `Cc1nc2sc(C(=O)c3ccccc3)c(N)c2c2c1CCCC2`, for which the inhibition is 26.9%.

Take `O=C(NCCCNc1ccc([N+](=O)[O-])cc1Cl)c1ccccc1F`: the inhibition was -0.7%.

As for `COc1ccc(-n2ncc3c(N4CCc5ccccc54)ncnc32)cc1`, the inhibition was 13.4%.

On to `CCOC(=O)C1=C(C)NC(C)=C(C(=O)OCC)C1c1ccccn1`, for which the inhibition was -28.6%.

For the compound `CCC(C)(C)NC(=O)CN(Cc1cccs1)C(=O)CNS(=O)(=O)c1ccc(F)cc1`, the inhibition is -2.83%.

`CC1CCN(C(=S)c2cccc([N+](=O)[O-])c2)CC1`: the inhibition was -0.25%.

Take `Cc1cccc(C)c1N1CCN(S(=O)(=O)N2CCCCC2)CC1`: the inhibition was -28.1%.

Take `Cc1ccc(NC(=O)CN(C)CC(=O)Nc2cccc(F)c2)cc1[N+](=O)[O-]`: the inhibition was 29.9% (active).

On to `CCCCC(=O)NCc1ccc(F)cc1`, for which the inhibition was 6.82%.

As for `CCOC(=O)C1=C(C)NC(=O)NC1c1ccccc1` (stereo not drawn), the inhibition is -9.13%.

In the case of `COc1cc2c(cc1O)[C@H](Cc1ccc(Oc3cc(C[C@@H]4NCCc5cc(OC)c(O)cc54)ccc3O)cc1)NCC2`, the inhibition is -12.9%.

Turning to `Cc1ccc(NC(=O)Nc2cc(-c3ccccc3)nn2C)cc1Cl`, the inhibition is 6.92%.

On to `COc1ccccc1-n1c(SCC(=O)O)nc2sc3c(c2c1=O)CCC3`, for which the inhibition is -7.86%.

Take `CCOC(=O)N1CCN(c2c(NCCN3CCN(c4ccccc4F)CC3)c(=O)c2=O)CC1`: the inhibition was -1.55%.

On to `C/C(CC(=O)Nc1cccc(C(F)(F)F)c1)=N\NC(=O)C(=O)NCC(C)C`, for which the inhibition is -5.61%.

As to `CCOc1cnc(-c2c(-c3ccccc3Cl)noc2C)o1`, the inhibition was -6.23%.

Take `CC(NC(=O)C(=O)N/N=C/c1ccc(Cl)cc1)c1ccccc1` (stereo not drawn): the inhibition was -3.11%.

`CCCN(CCC)CC(O)COc1ccccc1C(=O)Nc1ccccc1` (stereo not drawn): the inhibition was -9.63%.

Regarding `CC(CNS(=O)(=O)c1ccc(Br)cc1)CN(C)C` (stereo not drawn), the inhibition is -2.53%.

Consider `S=C(NCc1ccco1)Nc1ccc2c(c1)OCCO2`, for which the inhibition is -9.96%.

`O=C(N/N=C/c1cccc([N+](=O)[O-])c1)c1ccncc1`: the inhibition was -7.73%.

In the case of `COCCCNC(=O)Cn1c(=O)n(Cc2ccccc2Cl)c(=O)c2cc(OC)c(OC)cc21`, the inhibition is -15.6%.

For the compound `Cc1nc2ccccn2c1C(=O)NN=C1CCN(C)CC1`, the inhibition was 5.25%.

For `O=C1c2ccccc2NC(c2ccccn2)N1NS(=O)(=O)c1ccccc1` (stereo not drawn), the inhibition was -20%.

As for `COc1ccc(Cc2cc(-c3ccc(F)cc3)n[nH]c2=O)cc1`, the inhibition was 16.1%.

Regarding `CC(=O)Nc1cccc(C(=O)Nc2nc(C)cs2)c1`, the inhibition is -16.1%.

In the case of `CCn1c(=O)c([N+](=O)[O-])c(NCc2ccc3c(c2)OCO3)c2ccccc21`, the inhibition is -5.99%.

On to `CCC(=O)NC(=Nc1nc2ccccc2s1)NC(=O)CC`, for which the inhibition is 84.7% (active).

For `Nc1nc(SC23CC4CC(CC(C4)C2)C3)ns1`, the inhibition is -0.08%.

As for `C/C(=N\OC(=O)c1ccccc1)c1c(C)nc2cc(C)ccn12`, the inhibition is -11.2%.

As to `O=C(NCc1ccco1)C1CCCN1S(=O)(=O)c1ccccc1C(F)(F)F` (stereo not drawn), the inhibition was 5.85%.

For `OCCC1CN(Cc2ccccc2-c2ccco2)CCN1Cc1ccsc1` (stereo not drawn), the inhibition is -6.06%.

Consider `CNC(=O)Nc1cc(C(C)(C)C)no1`, for which the inhibition was 92.8% (active).

For the compound `O=Cc1ccc(OCc2cn3ccccc3n2)cc1`, the inhibition is -13.1%.

`CSc1ccc(CN(C)CC(=O)NCc2ccc(F)cc2)cc1`: the inhibition is 30.2% (active).

For `COc1ccc(N=C(C)c2sc3ccccc3c2O)cc1`, the inhibition was 6.44%.

As to `Cc1cccc(-n2ncc3c(N4CCc5ccccc54)ncnc32)c1`, the inhibition was 84.3% (active).

As for `Brc1ccc(-c2nn[nH]n2)cc1`, the inhibition was -7.13%.

With `COc1ccc(C)cc1NC(=O)C(OC(=O)c1cccc(S(=O)(=O)N(C)c2ccccc2)c1)c1ccccc1` (stereo not drawn), the inhibition is -3.14%.

As to `CCOC(=O)C1=C(c2ccccc2)NC(=S)NC1c1ccc(Cl)cc1` (stereo not drawn), the inhibition is -1.74%.

Turning to `NS(=O)(=O)c1ccc(CNC(=O)c2cnccn2)cc1`, the inhibition was -4%.

For the compound `OC1CCCN(c2ncnc3c2nnn3Cc2c(F)cccc2Cl)C1` (stereo not drawn), the inhibition was -7.85%.

`COc1ccc(/C=C/CN2CCCC(C(=O)c3cc(F)ccc3F)C2)cc1` (stereo not drawn): the inhibition is -10.6%.

In the case of `Cc1cc(=O)oc2cc(OCCC[n+]3ccccc3)ccc12`, the inhibition was 0.67%.

`CCOc1ccc(/C=C2\SC(=S)N(NC(=O)c3ccncc3)C2=O)cc1OC`: the inhibition is 6.85%.

Regarding `O=C(N/N=C/c1coc2ccccc2c1=O)c1cc2ccccc2o1`, the inhibition is 30.4% (active).

`O=C(O)CSCc1nc2ccccc2s1`: the inhibition was -27.1%.

For the origin of these results see PubChem BioAssay AID485 (The Scripps Research Institute Molecular Screening Center, 2006).
